# Chlamy TAG: algal TAG accumulation induction; Chlamydomonas reinhardtii TAG, Nile Red fluorescence, 72 h; calls only at 10 µM (by protocol); 44,000 compounds, 0.84% hits; AID 1159537; call rule not given here;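 further: hits raise Nile Red signal meaning more stored TAG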
# Calls only; i = inactive; + = active, no number. This excerpt belongs to a sample that is enriched for hits.
SMILES,Chlamy TAG
COc1ccc(CCN(C)Cc2cccc([N+](=O)[O-])c2)cc1OC,i
COC(=O)Nc1cccc(NC(=O)OC)c1,i
CCOc1ccccc1N1CCN(Cc2ccc(OC)cc2)CC1,i
Cc1ccccc1N1CCN(Cc2ccccc2)CC1,i
CCOc1ccccc1N1CCN(Cc2ccc(Cl)cc2)CC1,i
O=[N+]([O-])c1ccc(O)c(CN2CCN(Cc3ccccc3)CC2)c1,i
Cc1cccc(N2CCN(Cc3ccccc3)CC2)c1C,i
c1ccc(CCN2CCOCC2)cc1,i
O=[N+]([O-])c1ccccc1CN1CCN(Cc2ccccc2)CC1,i
Cc1cccc(N2CCN(Cc3ccc([N+](=O)[O-])cc3)CC2)c1C,+
OCCN1CCN(Cc2ccc(Cl)cc2)CC1,i
CNC(=O)Oc1cc([N+](=O)[O-])cc2cccnc12,i
Fc1ccc(N2CCN(CCc3ccccc3)CC2)cc1,+
COc1ccccc1N1CCN(Cc2ccc(O)cc2)CC1,+
COc1ccc(CN2CCN(c3ccccc3OC)CC2)cc1O,i
O=[N+]([O-])c1ccc(CN2CCN(Cc3ccccc3F)CC2)cc1,+
CC(C)c1ccc(CN2CCN(CCO)CC2)cc1,+
COc1ccccc1N1CCN(Cc2ccc(F)cc2)CC1,+
O=C(c1ccccc1)c1cc(Cl)ccc1NC(=O)C1CCCCC1,i
O=[N+]([O-])c1ccc(CCNC2CCCCC2)cc1,i
CC(C)N1CCC(N2CCCCC2)CC1,i
CC(=O)c1ccc(N2CCN(Cc3ccc(Br)cc3)CC2)cc1,i
Oc1ccc(Cl)cc1CN1CCN(Cc2ccccc2)CC1,+
CSc1ccc(CN2CCN(c3ccccc3C)CC2)cc1,i
Cc1ccccc1N1CCN(Cc2ccc(F)cc2)CC1,+
SMILES,Chlamy TAG
CC1CCCC(C)N1C(=O)C(Cl)(Cl)Cl (configuration not stated),i
COc1ccccc1CCNCc1cc(OC)c(OC)c(OC)c1,i
COc1ccccc1N1CCN(Cc2ccc(Cl)c(Cl)c2)CC1,i
OCCN1CCN(Cc2ccc(F)c(F)c2)CC1,i
Brc1ccc(CN2CCN(c3ccccc3)CC2)cc1,+
COc1ccc(O)c(CN2CCN(Cc3ccc(Cl)cc3)CC2)c1,i
COc1ccc(CCN(C)Cc2ccc([N+](=O)[O-])o2)cc1OC,i
Oc1cccc(CN2CCN(c3ccc(F)cc3)CC2)c1,i
OC1CCC(NC2C3CC4CC(C3)CC2C4)CC1 (configuration not stated),i
Fc1cccc(CN2CCN(Cc3ccccc3)CC2)c1,i
CCC(=O)N1N=C2C3CCN(CC3)C2C1c1cccc([N+](=O)[O-])c1 (configuration not stated),i
CCN1CCN(Cc2cccs2)CC1,i
CCc1ccc(CN2CCN(c3ccccc3C)CC2)cc1,+
CCOc1ccccc1CN1CCN(c2ccccc2F)CC1,i
CC(C)c1ccc(CN2CCN(c3ccccc3)CC2)cc1,i
Cc1cccc(N2CCN(Cc3ccc(F)cc3)CC2)c1C,i
Cc1c(N)c(=O)n(-c2ccccc2)n1C (tested in a mixture with another compound),i
CN1CCN(c2cc(N3CCOCC3)c(F)cc2[N+](=O)[O-])CC1,i
COc1ccc(CCNC2CCCC(C)C2)cc1 (configuration not stated),i
O=[N+]([O-])c1ccccc1CN1CCN(c2cccc(Cl)c2)CC1,i
COc1ccccc1N1CCN(Cc2ccc(F)c(Br)c2)CC1,i
Cc1ccccc1N1CCN(Cc2ccc(Br)cc2)CC1,i
O=[N+]([O-])c1ccc(N2CCN(Cc3cccc(Br)c3)CC2)cc1,i
CCN1CCN(Cc2ccc(N(C)C)cc2)CC1,i
COc1ccc(CCN(C)Cc2ccc([N+](=O)[O-])cc2)cc1OC,+
CN(CCc1ccccc1)Cc1cccc([N+](=O)[O-])c1,i
OCCN1CCN(Cc2cccc(Cl)c2Cl)CC1,i
Cc1cccc(N2CCN(Cc3cccc([N+](=O)[O-])c3)CC2)c1C,i
COc1cc(CN2CCN(c3ccccc3C)CC2)ccc1O,i
O=C(Cc1ccccc1)N1CCN(Cc2ccc([N+](=O)[O-])cc2)CC1,i

# Screens from PubChem BioAssay.
